High-throughput results (PubChem BioAssay)
Rows were chosen to be rich in hits. Some 11% of all compounds tested hit in one or more screens of this group.
VP16 counter – counter-screen for ROR gamma inhibitors: Gal4-VP16 reporter; Drosophila S2 Gal4-VP16 UAS-luciferase, luminescence, 20 h; Potency, µM (highest dose often 53.6 µM), for inactives: top-dose activity, negative = inhibition, hits mostly inhibitors; hit rate 3.5% among 310,000; AID 2546;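 further: Gal4-VP16 expression switched on by copper sulfate through the metallothionein promoter; potency means the concentration at half of the fitted maximal effect; on the % scale 0 is the no-effect control and ±100 the full control effect; nearly all actives have a fitted effect of over 50% in size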
MCF10A rereplic – induces DNA re-replication in MCF 10a normal breast cells; MCF 10A DNA re-replication, Hoechst nuclear intensity, 48 h; Potency, µM (highest dose often 46.1 µM), for inactives: at the top dose activity, positive = re-replication, usual class: activators; hit rate 2.9% among 350,000; AID 624296; further: potency means the concentration at half of the fitted maximal effect; % of control where 0% means no effect; nearly all actives have a fitted effect of over 50% in size
RORg inh – ROR gamma (mouse) transcription inhibition; hit rate 5.4% among 310,000; P51450; Potency, µM (doses to about 53.6 µM), for inactives: top-dose activity change, negative = inhibition, most hits filed as inhibitors; AID 2551; Drosophila S2 Gal4-RORgamma UAS-luciferase reporter, 20 h; further: potency means the concentration at half of the fitted maximal effect; on the % scale 0 is the no-effect control and ±100 the full control effect; nearly all actives have a fitted effect of over 60% in size
Target sequence (P51450 whole entry, looked up, the tested form may be a part): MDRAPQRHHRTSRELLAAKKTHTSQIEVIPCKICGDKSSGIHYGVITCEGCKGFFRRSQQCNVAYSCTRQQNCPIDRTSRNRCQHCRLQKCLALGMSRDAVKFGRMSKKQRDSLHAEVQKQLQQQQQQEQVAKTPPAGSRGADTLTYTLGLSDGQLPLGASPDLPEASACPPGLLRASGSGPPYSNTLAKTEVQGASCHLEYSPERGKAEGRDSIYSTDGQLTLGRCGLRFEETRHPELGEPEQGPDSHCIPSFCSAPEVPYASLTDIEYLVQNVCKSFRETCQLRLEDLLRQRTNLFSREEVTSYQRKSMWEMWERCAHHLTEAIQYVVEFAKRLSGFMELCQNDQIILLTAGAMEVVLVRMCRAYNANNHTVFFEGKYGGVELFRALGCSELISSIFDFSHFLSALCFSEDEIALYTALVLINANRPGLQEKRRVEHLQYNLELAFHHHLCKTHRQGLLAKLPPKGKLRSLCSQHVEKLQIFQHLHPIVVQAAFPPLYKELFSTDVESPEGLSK
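Stably transfected Drosophila Schneider cells are the test system, with ROR gamma fused to Gal4 and luciferase under UAS control; luminescence is read after 20 hr of 700 uM copper sulfate induction at ambient temperature.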
IL1B secr inh – blocks inflammasome-driven IL-1 beta release. THP-1 LPS/ATP IL-1B secretion, AlphaLISA, 16 h; stronger effect = lower value. activity change, % at 57.5 µM. hit rate 4.7% among 360,000; in the data active means activity change below about -50%; inconclusive means mostly about -30% to -49%; further: on the % scale 0 is the no-effect control and ±100 the full control effect
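THP-1 cells pretreated 1 hr with compounds (up to 57.5 uM final), then stimulated with LPS (250 ng/mL final) plus ATP (1.25 mM final); secreted IL-1B measured by AlphaLISA after 16 hr, decreased signal indicating inhibition.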
SW480 rerep – induces DNA re-replication in SW480 colon adenocarcinoma cells; SW480 DNA re-replication, Hoechst DNA content imaging, 48 h; Potency, µM (highest dose often 46.1 µM), for the others: top-dose re-replication activation, most hits filed as activators; hit rate 1.8% among 340,000; AID 624297; further: potency means the concentration at half of the fitted maximal effect; % of control where 0% means no effect; nearly all actives have a fitted effect of over 55% in size
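Readout is total intensity of Hoechst-stained nuclei, excited at 405 nm and collected at 500-530 nm. Compound treatment lasted 48 hr at 37 C in 5% CO2 before staining.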
An asterisk follows results filed as active; i = inactive; ? = inconclusive; · = no result shown; [ ] = another dose, or the depositor's remark. Unless noted, the call rests on the fitted dose curve; in most records, active means well fitted curve in the direction sought with a large enough effect; inconclusive means small, poorly fitted or top-dose-only effect, or another doubt; inactive means no such curve, though single readings can be large; an effect the other way counts as inactive or inconclusive.

SMILES	VP16 counter	MCF10A rereplic	RORg inh	IL1B secr inh	SW480 rerep
CC[C@H](C)[C@H](NC(=O)[C@H](Cc1ccc(O)cc1)NC(=O)[C@@H]1CCCN1C(=O)[C@H](CCCCN)NC(=O)[C@@H](N)CCCCN)C(=O)N[C@@H](CC(C)C)C(=O)O	1.2%	·	-2.5%	·	·
CC(C)c1nnc(NC(=O)CCS(=O)(=O)c2ccccc2)s1	-15.9%	?	9.8%	-104.5*	29.7%
CC1CSc2ccccc2NC1=S (configuration not stated)	7.94µM*	0.6%	7.08µM*	13.7	-2.4%
COC(=O)c1cn(CC(C)n2c(=O)c3ccccc3n2Cc2cc(C(C)C)no2)nn1 (configuration not stated)	·	·	·	18.1	·
CC(=O)NCCOc1cccc2ccccc12	-4.5%	-0.7%	2.4%	3.9	-2.3%
c1ccc(-n2cnc3cc(NCc4ccccn4)ccc32)cc1	13.1%	5.8µM*	?	?	20.6µM*
O=C1C=C(c2ccccc2)C[C@H](c2cccs2)[C@H]1n1nnc([N+](=O)[O-])n1	?	?	?	-73.0*	2.06µM*
Cc1ccccc1Nc1c(-c2ccncc2)nc2ccc(Cl)cn12	2.6%	?	-12.3%	-51.9*	2.9%
COc1cc2c(cc1OC)Cc1cc(OC)c(OC)cc1Cc1cc(OC)c(OC)cc1C2	-0.3%	·	-29.6%	·	·
FC(F)(F)c1cnc(N2CCN(C(=S)NCc3ccccc3)CC2)c(Cl)c1	-14.8%	?	-10.2%	-93.4*	?
CC(=O)c1ccccc1NC(=O)COC(=O)/C(=C/c1ccccc1)n1nnnc1C	-27.3%	?	?	i	?
Cc1c(C(=O)NNC(=O)c2csc(N3CCOCC3)n2)oc2ccc(Br)cc12	·	·	·	2.3	·
O=C(NCCCN1CCOCC1)c1cc(-c2ccccc2)on1	3.3%	-9.8%	-1.2%	-1.7	?
O=C(Cc1ccc2c(c1)OCO2)NN=Cc1ccc([N+](=O)[O-])o1	·	?	·	-60.5*	18.4µM*
CCC(C)NCCOCCOc1ccc(Cl)cc1Br (configuration not stated)	-16.3%	2.6%	-22.1%	-79.9*	21.5%
Cc1ccccc1SCC(=O)Nc1cc(C(F)(F)F)ccc1N1CCOCC1	·	6.4%	·	-69.7*	?
CC12C=C(/C=C/CCc3ccco3)C(C)(C1)[C@H](CCc1ccco1)CC2=O (some centres not stated)	-9.7%	·	2.1%	·	·
Nc1cc(Cl)ccc1C(=O)OCC(=O)NC1CCCCCCC1	·	?	·	-23.6	-14.7%
O=C(Nc1cc(Cl)cc(Cl)c1)c1cccc(OC(F)F)c1	-0.1%	?	?	-94.8*	2.5%
OC1CCN(c2c3c(nc4cc(-c5cccc(F)c5)nn24)CCCC3)CC1	5.7%	-3.8%	0.0%	-100.0*	3.5%
CCN(CC)S(=O)(=O)c1ccc2c(c1)[nH]c(=S)n2CC	-23.3%	14.0%	6.31µM*	0.0	-3.7%
Cc1ccn2c(NC3CCCCC3)c(-c3ccc(SC4CCCCC4)cc3)nc2c1	·	·	·	42.2	·
Cc1cc(NC(=O)CCN2CCN(C)CC2)ccc1Br	-1.3%	15.8%	17.0%	-15.7	0.5%
CCCC[C@@H]1CNCCN1CCc1cc(C(F)(F)F)cc(C(F)(F)F)c1	·	-5.5%	·	-61.3*	-1.0%
C/C=C/c1ccc(OC(C)[C@@H](O)c2ccc(O)c(OC)c2)c(OC)c1 (some centres not stated)	-8.5%	·	36.3%	·	·
CCCCCCCn1c(NC(=O)CC)nc2ccccc21	0.631µM*	6.51µM*	0.0891µM*	·	-15.5%
Cc1ccc2c(CN(C)Cc3ccccc3)cc(=O)oc2c1	·	·	·	36.0	·
COc1ccccc1C(=O)NC(=Nc1nc2ccccc2o1)NC(=O)c1ccccc1OC	?	154.9%	0.794µM*	63.4	?
O=C1NC[C@@H](CCCCN2C[C@H](Cc3ccc(O)cc3)N(CC3CCCCC3)C(=O)C2=O)N(CCC2CCCCC2)C1=O	·	·	·	-4.5	·
CCOC(=O)N1CCN(c2cc3[nH]c(=S)[nH]c3cc2F)CC1	0.0%	-1.3%	-11.5%	12.5	2.2%
